PubChem BioAssay
Calls of active or inactive are those of the source. Unless noted, the rule behind the calls is not given here.

Legend:
[1] = HepG2 liver cancer cell viability effects, profiling panel, resazurin fluorescence, 24 h, PK04 Diversity Set (AID 1172); settings: higher = more signal; note: test concentration not given here
[2] = basal S. cerevisiae growth modulation, no modifier, primary screen, OD600, strain BY4716, 24 h, basal condition (AID 1173); settings: OD600, 24 h, higher = more signal, called active from +8 up or from −8 down
[3] = MM1S myeloma cell viability, profiling panel, resazurin fluorescence, basal, 24 h, PK04 Diversity Set (AID 1174); settings: higher = more signal, called active from +8 up or from −8 down;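 note: MM1S multiple myeloma cell line; test concentration not given here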
[4] = molecular target: Dihydroorotate dehydrogenase (quinone), mitochondrial (Plasmodium falciparum (isolate 3D7)) (UniProt Q08210); assay: PfDHODH enzyme inhibitors, primary screen, biochemical, C-terminal His tag, absorbance 600 nm (AID 1175); settings: DCIP absorbance 600 nm, higher = more signal, called active from +8 up or from −8 down;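 note: recombinant parasite enzyme with a five histidine tag at its C terminus; test concentration not given here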
[5] = P. aeruginosa biofilm formation inhibitors, primary screen, strain PAO1, LB-PBS medium, absorbance 600 nm (AID 1176); note: test concentration not given here; settings: P. aeruginosa PAO1 growth/biofilm, A600, 12 h; higher = more signal
[6] = S. cerevisiae RM11-1a growth modifiers, primary screen, strain RM11-1a, OD600, basal, 24 h (AID 1177); settings: OD600, 24 h, higher = more signal, called active from +8 up or from −8 down;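 note: cultures grown under basal conditions with no added stressor; test concentration not given here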
[7] = E. coli acrAB mutant growth effects, primary screen, E. coli filamentation inducers, strain DRC39, OD650, 24 h (AID 1178); settings: higher = more signal, called active from +8 up or from −8 down;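 note: growth measured as culture turbidity by optical density at 650 nm; test concentration not given here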
[8] = E. coli acrAB mutant growth effects, primary screen, E. coli filamentation inducers, strain DRC39, OD650, 48 h (AID 1179);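 note: screen aims at cell division blockers that make cells filament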; settings: E. coli DRC39 delta-acrAB growth, higher = more signal, called active from +8 up or from −8 down
[9] = RPMI8226 myeloma cell viability, profiling panel, resazurin fluorescence, basal, 24 h, PK04 Diversity Set (AID 1180); settings: higher = more signal;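 note: RPMI8826 multiple myeloma cell line at 5000 cells per well; test concentration not given here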
[10] = molecular target: E3 ubiquitin-protein ligase XIAP (Homo sapiens) (UniProt P98170); assay: XIAP binders, primary screen, biophysical, small-molecule microarray, fluorescence 635 nm (AID 1181); settings: small-molecule microarray binding, higher = more signal;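 note: score merges 667 nm emission and signal to noise over triplicate slides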
E3 ubiquitin-protein ligase XIAP (Homo sapiens), sequence (P98170 whole entry, looked up): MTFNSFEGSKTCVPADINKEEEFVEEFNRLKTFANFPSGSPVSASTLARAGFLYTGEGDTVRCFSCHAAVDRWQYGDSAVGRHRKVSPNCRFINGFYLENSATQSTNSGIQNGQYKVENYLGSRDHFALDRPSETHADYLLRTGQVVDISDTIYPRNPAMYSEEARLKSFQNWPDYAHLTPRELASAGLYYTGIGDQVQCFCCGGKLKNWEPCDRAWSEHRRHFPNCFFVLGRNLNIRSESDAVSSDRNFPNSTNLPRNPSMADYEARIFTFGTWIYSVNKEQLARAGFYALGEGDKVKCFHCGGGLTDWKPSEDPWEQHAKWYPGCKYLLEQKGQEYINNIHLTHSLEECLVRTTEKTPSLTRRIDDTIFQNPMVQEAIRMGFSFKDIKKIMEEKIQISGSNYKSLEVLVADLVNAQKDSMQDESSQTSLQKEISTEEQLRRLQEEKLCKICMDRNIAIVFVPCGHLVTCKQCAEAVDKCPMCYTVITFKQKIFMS

Dihydroorotate dehydrogenase (quinone), mitochondrial (Plasmodium falciparum (isolate 3D7)), sequence (Q08210 whole entry, looked up): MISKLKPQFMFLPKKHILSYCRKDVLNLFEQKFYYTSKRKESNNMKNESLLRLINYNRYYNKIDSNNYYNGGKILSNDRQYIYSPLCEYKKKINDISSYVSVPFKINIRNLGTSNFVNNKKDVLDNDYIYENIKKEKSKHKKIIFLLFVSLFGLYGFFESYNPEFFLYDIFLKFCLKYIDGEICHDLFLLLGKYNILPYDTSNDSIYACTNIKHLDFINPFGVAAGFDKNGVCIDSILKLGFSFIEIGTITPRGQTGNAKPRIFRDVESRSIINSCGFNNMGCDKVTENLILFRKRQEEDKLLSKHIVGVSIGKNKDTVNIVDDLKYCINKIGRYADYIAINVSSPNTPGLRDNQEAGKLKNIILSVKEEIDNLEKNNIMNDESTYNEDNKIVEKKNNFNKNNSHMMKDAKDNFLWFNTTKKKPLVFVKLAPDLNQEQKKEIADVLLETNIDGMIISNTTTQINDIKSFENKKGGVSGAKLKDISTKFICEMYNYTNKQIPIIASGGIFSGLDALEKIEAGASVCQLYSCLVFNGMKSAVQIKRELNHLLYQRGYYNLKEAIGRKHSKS

| Structure (SMILES) | z-score [1] | z-score [2] | z-score [3] | composite z-score [4] | z-score [5] | z-score [6] | z-score [7] | z-score [8] | z-score [9] | composite z-score [10] |
| --- | --- | --- | --- | --- | --- | --- | --- | --- | --- | --- |
| CCOC(=O)CCN1C(=O)[C@H]2[C@H]3[C@H](O)C=CC(=O)[C@@H]3CC[C@H]2C1=O | -0.0089 | 0.454 (inactive) | 0.606 (inactive) | 0.231 (inactive) | 0.0942 (inactive) | 0.713 (inactive) | 0.446 (inactive) | -0.689 (inactive) | 0.353 | 0.0356 |
| O=C(NN=C1C[C@@H](O)[C@@H](O)[C@@H]2[C@@H]3C(=O)N(c4cccc(Oc5ccccc5)c4)C(=O)[C@@H]3CC[C@@H]12)OCc1ccccc1 | -0.198 | 0.498 (inactive) | 0.243 (inactive) | 0.351 (inactive) | 0.0942 (inactive) | 0.775 (inactive) | -0.134 (inactive) | -0.192 (inactive) | 0.464 | -0.0506 |
| O=C1O[C@@H](c2ccccc2)[C@@H](c2ccccc2)N2[C@@H](c3ccc(OCCO)cc3)[C@]3(C(=O)Nc4ccc(C#CCCO)cc43)[C@@H](C(=O)N3CCCCCCC3)[C@H]12 | 0.0125 | -0.355 (inactive) | 0.605 (inactive) | 0.221 (inactive) | 1.72 (inactive) | 1.17 (inactive) | -0.515 (inactive) | 0.543 (inactive) | 1.55 | 0.733 |
| C=CCOC(=O)[C@H]1[C@@H]2C(=O)O[C@@H](c3ccccc3)[C@@H](c3ccccc3)N2[C@@H](c2ccc(OCCOC(=O)[C@H]3C[C@H]4C(=O)N5CCC[C@H]5C(=O)N4[C@H]3c3cccc(OCCO)c3)cc2)[C@]12C(=O)Nc1ccc(I)cc12 | 0.187 | 0.0932 (inactive) | -0.376 (inactive) | -15.3 (active) | -0.102 (inactive) | -0.442 (inactive) | -0.277 (inactive) | -0.553 (inactive) | 0.0614 | 0.724 |
| C=CCN1C(=O)[C@]2(O[C@H](CCn3cc(CCO)nn3)[C@@H]([Si](C)(C)c3ccc(OC)cc3)[C@@H]2C)c2cc(N3CCOC3=O)ccc21 | -0.0584 | -0.528 (inactive) | -0.368 (inactive) | -0.173 (inactive) | 0.614 (inactive) | 0.817 (inactive) | -0.815 (inactive) | -1.18 (inactive) | -0.789 | -0.124 |
| O=C1O[C@@H](c2ccccc2)[C@@H](c2ccccc2)N2[C@@H](c3ccc(O)cc3)[C@]3(C(=O)Nc4ccccc43)[C@@H](C(=O)O)[C@H]12 | -0.253 | -0.922 (inactive) | -0.14 (inactive) | -1.42 (inactive) | 0.697 (inactive) | -0.472 (inactive) | -0.0134 (inactive) | -0.831 (inactive) | 0.393 | 0.125 |
| C=COC[C@H]1CN2[C@@H](CC[C@@H](C)[C@@H]2c2ccc(Br)cc2)C(=O)O1 | 0.524 | -3.11 (inactive) | 0.255 (inactive) | -0.613 (inactive) | 0.523 (inactive) | -2.06 (inactive) | 0.0556 (inactive) | -0.848 (inactive) | -0.555 | -0.209 |
| CC(=O)C[C@H](O)[C@@H](NC(=O)OC(C)(C)C)C(C)C | -0.519 | -1.33 (inactive) | 0.481 (inactive) | -3.13 (inactive) | 0.0494 (inactive) | -0.407 (inactive) | -1.86 (inactive) | -1.1 (inactive) | -0.228 | -0.195 |
| CC(C)=NOCc1cccc(-c2cc(-c3ccccc3)no2)c1 | -0.714 | 0.671 (inactive) | -0.862 (inactive) | -0.502 (inactive) | 0.475 (inactive) | -0.39 (inactive) | 1.19 (inactive) | -1.41 (inactive) | -0.975 | -0.288 |
| CCCCCN1CC=CC23O[C@@H]4C=CCOC(=O)[C@@H]4[C@H]2C(=O)N(C(CO)C(C)C)[C@@H]3C1=O (stereo not given in full) | 0.862 | 1.02 (inactive) | 0.111 (inactive) | 0.204 (inactive) | 0.0126 (inactive) | 0.89 (inactive) | -0.128 (inactive) | -0.301 (inactive) | -0.0045 | 0.266 |
| CC(C)=NOCc1ccc(-c2cc(-c3ccccc3)no2)cc1 | -0.503 | 0.288 (inactive) | -0.284 (inactive) | 0.21 (inactive) | -0.446 (inactive) | -0.194 (inactive) | 0.302 (inactive) | 0.387 (inactive) | -0.424 | 0.103 |
| CCCC=C(CCC)[C@@H](NC(=O)c1ccc(-c2ccccc2)cc1)c1ccc(C(=O)OC)cc1 | 0.664 | 1.44 (inactive) | -0.438 (inactive) | 0.407 (inactive) | -0.126 (inactive) | 1.23 (inactive) | 0.0519 (inactive) | -0.21 (inactive) | -0.361 | 0.0512 |
| C=C(/C(=C/C[C@H](OC(=O)c1ccncc1)c1ccc(OCCO)cc1)c1cnc2ccccc2c1)C(C)C | 0.145 | -0.753 (inactive) | -0.777 (inactive) | -2.73 (inactive) | 0.85 (inactive) | 0.0942 (inactive) | -1.05 (inactive) | -1.02 (inactive) | 0.0076 | 0.13 |
